Source: PubChem BioAssay (National Center for Advancing Translational Sciences (NCATS))
Only some compounds are listed: those with a hit (about 11% of all), similar ones and a draw of the others.
3T3 cytotox – kills NIH 3T3 cells. AID 1345082. NIH 3T3 viability, CellTiter-Glo ATP luminescence, 48-72 h. actives 4.3% (n = 94,000). Potency, µM (highest dose often 96.7 µM), for inactives: top-dose activity change, negative = cytotoxicity, most hits filed as inhibitors; active = well fitted curve in the direction sought with a large enough effect; inconclusive = small, poorly fitted or top-dose-only effect, or another doubt; inactive = no such curve, though single readings can be large; an effect the other way counts as inactive or inconclusive; also: % is scaled to controls: 0 for no effect and ±100 for the full control effect; nearly all actives have a fitted effect of over 55% in size
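ATP-dependent luminescence (CellTiter-Glo) served as the viability signal for NIH 3T3 cells treated with compound for 48 or 72 hr at 37 °C.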
HEK293 tox – kills HEK 293 cells | Potency, µM (top dose mostly 115 µM), without a hit: at the top dose activity change, negative = cytotoxicity, actives largely listed as inhibitors | HEK 293 viability, ATP luminescence (CellTiter-Glo), 48-72 h | actives 6.6% (n = 94,000) | AID 1345083; active = well fitted curve in the direction sought with a large enough effect; inconclusive = small, poorly fitted or top-dose-only effect, or another doubt; inactive = no such curve, though single readings can be large; an effect the other way counts as inactive or inconclusive; also: % is scaled to controls: 0 for no effect and ±100 for the full control effect; nearly all actives have a fitted effect of over 60% in size
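HEK 293 cells seeded at 250 cells/well were exposed to compound for 48 or 72 hr at 37 degree Celsius. Viability taken as ATP content by CellTiter-Glo luminescence.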
NPR1 antag – blocks ANP-stimulated signaling of human Npr1 receptor | P16066 | HEK293 hNpr1 GloSensor cGMP, ANP-stimulated luminescence | Potency, µM (highest dose often 46.3 µM), for inactives: at the top dose activity change, negative = inhibition, hits mostly inhibitors | actives 1.6% (n = 76,000) | AID 1347048; also: % is scaled to controls: 0 for no effect and ±100 for the full control effect; nearly all actives have a fitted effect of over 60% in size
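HEK293 cells stably expressing human Npr1 and cGMP GloSensor pGS-40F, loaded 2 h with 2% GloSensor reagent, given compound 30 min at room temperature. Luminescence read before and 20 min after 0.1 nM hNppA.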
Luciferase inh – blocks purified firefly luciferase enzyme activity. purified P. pyralis luciferase, luminescence, biochemical. Potency, µM (highest dose often 115 µM), usual class: inhibitors. actives 2.5% (n = 76,000). AID 1347043; active = well fitted curve in the direction sought with a large enough effect; inconclusive = small, poorly fitted or top-dose-only effect, or another doubt; inactive = no such curve, though single readings can be large; an effect the other way counts as inactive or inconclusive; also: % is scaled to controls: 0 for no effect and ±100 for the full control effect; nearly all actives have a fitted effect of over 65% in size
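Purified P. pyralis luciferase (10nM final) in 50mM Tris acetate pH 7.5, 10mM Mg acetate, 0.01% Tween-20, 0.05% BSA with 10uM D-luciferin and 10uM ATP. Compounds titrated qHTS. Luminescence imaged on CCD.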
NPR1 antag cnf – hNpr1 antagonism, confirmation assay. HEK293 hNpr1 cGMP GloSensor luminescence, ANP-stimulated. shares compounds with NPR1 antag. Potency, µM (top dose mostly 57.6 µM), inactives show top-dose activity change, negative = inhibition, hits mostly inhibitors. actives 76% (n = 1,400); also: nearly all actives have a fitted effect of over 70% in size
Npr2 selectivity – antagonizes human Npr2, subtype selectivity check. shares compounds with NPR1 antag. HEK293 hNpr2 GloSensor cGMP luminescence, CNP-stimulated. Potency, µM (titrated, usually from 57.6 µM), for inactives: at the highest dose activity change, negative = inhibition, hits mostly inhibitors. actives 67% (n = 1,400). AID 1347046; also: nearly all actives have a fitted effect of over 70% in size
FLuc inh counter – inhibits firefly luciferase, false Npr1 antagonist flag; shares compounds with NPR1 antag; purified FLuc enzyme, luminescence, Km substrate; Potency, µM (highest dose often 57.6 µM), for inactives: at the top dose activity change, negative = inhibition, most hits filed as inhibitors; actives 0.7% (n = 1,400); AID 1347047; active = well fitted curve in the direction sought with a large enough effect; inconclusive = small, poorly fitted or top-dose-only effect, or another doubt; inactive = no such curve, though single readings can be large; an effect the other way counts as inactive or inconclusive; also: 0% is about no effect
GloSensor cGMP – reduces cGMP signal in GloSensor control cells | shares compounds with NPR1 antag | HEK293 GloSensor cGMP, SNP-stimulated, luminescence | Potency, µM (doses to about 57.6 µM), for inactives: at the top dose activity change, negative = inhibition, hits mostly inhibitors | actives 69% (n = 1,400); also: % is scaled to controls: 0 for no effect and ±100 for the full control effect; nearly all actives have a fitted effect of over 70% in size
Numbers without * were called inactive; [ ] = another dose, or the depositor's remark. Unless noted, calls follow the shape of the full dose curve. Potency is read from the fitted curve at half-maximal effect.

Results for Fc1ccc(CN2CCCC3(CC(c4cccc(C(F)(F)F)c4)=NO3)C2)cc1 (stereo not given) ?
3T3 cytotox: inconclusive; HEK293 tox: inconclusive; NPR1 antag: -25%; Luciferase inh: inactive

Results for O=C1COc2ccc(NCCOc3ccccc3)nc2CN1Cc1ccccc1F ?
3T3 cytotox: inconclusive; HEK293 tox: inconclusive; NPR1 antag: 22µM*; Luciferase inh: inactive; NPR1 antag cnf: 31µM*; Npr2 selectivity: 35µM*; FLuc inh counter: 3%[86.2 µM]; GloSensor cGMP: 31µM*

Results for O=C(c1cccc(C(F)(F)F)c1)N1CC(=O)N(C2CCCCC2)CC(O)C1 (stereo not given) ?
3T3 cytotox: -22%; HEK293 tox: inconclusive

Results for O=C(c1ccccc1)N1CCCC1C(=O)N1CCCC1c1nc2ccncc2[nH]1 (stereo not given) ?
3T3 cytotox: -27%; HEK293 tox: -3%

What do the screens show for `Clc1cccc(CN2CC(CNc3cccnc3)C3(C2)CN(c2ccccc2)C3)c1` (stereo not given)?
3T3 cytotox: inconclusive; HEK293 tox: inconclusive; NPR1 antag: -20%[70.6 µM]; Luciferase inh: inactive

Results for O=C(c1ccccc1F)N1CCCC2(CNc3ncccc3[S+](=O)([O-])N2)C1 (stereo not given) ?
3T3 cytotox: 3%; HEK293 tox: inactive

How did Cc1nn2c(c1-c1ccccc1-c1ccccc1)N(Cc1cccc(O)c1)CCC2 do in these assays?
3T3 cytotox: inconclusive; HEK293 tox: inconclusive; NPR1 antag: 2.2µM*; Luciferase inh: inactive; NPR1 antag cnf: 3.1µM*; Npr2 selectivity: 5µM*; FLuc inh counter: -1%[86.2 µM]; GloSensor cGMP: 3.5µM*

How did NCc1ccc(-c2ccccn2)cc1 do in these assays?
3T3 cytotox: 3%[174 µM]; HEK293 tox: inactive

How did CC(C)c1nc(-c2ccc(OC3CCN(C(=O)c4n[nH]c5ccccc45)C3)cc2)no1 (stereo not given) do in these assays?
3T3 cytotox: inconclusive; HEK293 tox: 28µM*; NPR1 antag: 16µM*; Luciferase inh: inactive; NPR1 antag cnf: 24µM*; Npr2 selectivity: 24µM*; FLuc inh counter: 0%; GloSensor cGMP: 19µM*

Results for CCN1Cc2cc(OC)ccc2N(CC(O)COc2ccc(OC)cc2)CCC1=O (stereo not given) ?
3T3 cytotox: inconclusive; HEK293 tox: -31%

How did C=CCCC(=O)N1[C@@H](c2ccco2)[C@@H](C(=O)OCC)C[C@]12CCCCN(CCOC(C)=O)C2=O do in these assays?
3T3 cytotox: -28%; HEK293 tox: inconclusive

Results for Cc1ccc(NC(=O)N2CCC(CCNC(=O)C(C)C)CC2)cc1F ?
3T3 cytotox: -6%; HEK293 tox: -6%; NPR1 antag: 4%; Luciferase inh: inconclusive

Results for CC(NC(=O)c1ccc(Cn2ccn3nc4c(c3c2=O)CCCC4)cc1)c1ccccc1 (stereo not given) ?
3T3 cytotox: inconclusive; HEK293 tox: inconclusive; NPR1 antag: -15%; Luciferase inh: inactive
